Here are results for 40 compounds from PubChem BioAssay (NCI).

This is part of a sample that, as a whole, favours compounds with a hit. Of some 79,000 tested, about 15% had one in any assay. Activity calls are given as the source filed them. Rule as the data show it: active = growth inhibition above about 70%; inactive = the rest. Where a SMILES comes first, the peptide text is derived from it. [ ]: non-standard residue; d: D form. The star is where a group is joined. Cbz = O=C(OCc1ccccc1)*; Nva = CCC[CH](N)C(=O)O

A short description of this assay: NCI Yeast Anticancer Drug Screen. Data for the mec2-1 strain (AID 157). To be noted: S. cerevisiae mec2-1 strain, at 50.0 µM, hits give high values. The gist of the method: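 Using mec2-1 yeast: add compound, measure growth, express inhibition versus vehicle-treated cultures.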
As to `CCCNS(=O)(=O)c1ccccc1C(=O)NC1CCCCC1`, the growth inhibition is -9.9% (inactive). As for `Nc1cc(Cl)c(F)cc1Cl`, the figure is 0.25% (inactive); as for `C[N+](C)(Cn1nc(Cl)c2ccc([N+](=O)[O-])cc21)Cn1nc(Cl)c2ccc([N+](=O)[O-])cc21`, -5% (inactive). With `CCOC(=O)c1cc(C)nc2c1c(=O)n(-c1ccccc1)c(=O)n2CCCCN1CCN(c2ccccc2)CC1`, the growth inhibition is -13.2% (inactive).

With `CC(=Nc1cccc2ccccc12)c1c(O)cc(C)oc1=O`, the growth inhibition is 12.2% (inactive). As for `COc1cc2ccccc2ccc1=O`, the figure is 7.95% (inactive). As for `O=C(Cc1cc2ccccc2[nH]c1=O)Nc1ccccc1`, the figure is -7.2% (inactive). As for `N=C(N)S/C=C/C(=O)O`, the figure is -17.4% (inactive); as for `CCOC(=O)CCC(NC(=O)C(CCC(=O)OCC)NC(=O)OCc1ccccc1)C(=O)O` (stereo not given) (tested in a mixture with another compound) (Cbz-Glu(OEt)-Glu(OEt)-OH; configuration not given here), 1.15% (inactive); as for `O=C1C(OCc2ccccc2)=C(OCc2ccccc2)C(=O)c2ccccc21`, 3.1% (inactive).

Consider `CN(C)Cc1ccccc1COC(=O)c1ccccc1`, for which the growth inhibition was 20.1% (inactive). The figure for `CCCCCCC1NN(C(C)=O)C(CCCCCC)NN1C(C)=O` (stereo not given) is -4.1% (inactive).

Regarding `NCCCC(=O)NCCCCCCCCCCNC(=O)CCCN`, the growth inhibition was 18% (inactive). On to `O=[N+]([O-])c1cccc(CC(=S)N2CCOCC2)c1`, for which the growth inhibition is -3.8% (inactive). The figure for `CNCCC(Oc1ccccc1OC)c1ccccc1` (stereo not given) is 8.9% (inactive). The figure for `NC1(C(=O)OCc2ccccc2)CCCC1` is -5.45% (inactive). As for `CC(C)N1C(=O)c2ccccc2C1=O`, the figure is 22.1% (inactive).

On to `O=C1c2ccccc2-c2ccc3c4ccc5c6c(ccc(c7ccc1c2c73)c64)-c1ccccc1C5=O`, for which the growth inhibition is -5.4% (inactive). As for `O=S1(=O)NC2CCC3NS(=O)(=O)NC4CCC(N1)N4S(=O)(=O)N23` (stereo not given), the growth inhibition was -17.4% (inactive). The figure for `CC(C)(C)n1c(=O)[nH]c(=O)n1C(C)(C)C` is -18.4% (inactive); for `C[Si](C)(C)c1ccc2c(c1O)C(=O)c1ccccc1C2=O` it is 16.9% (inactive); for `CC(C)(Oc1ccc(/C=C/C(=O)c2ccc(Cl)cc2)cc1)C(=O)Nc1c(Cl)cccc1Cl` it is -2.05% (inactive). As for `Cc1ccc(N=Nc2c(O)ccc3n[nH]nc23)cc1`, the figure is 0.2% (inactive); as for `CC1(c2cccc(N)c2)OCCO1`, -7.2% (inactive); as for `Cc1cc(Br)c(NC(=O)c2c(-c3c(Cl)cccc3Cl)noc2C)c(Br)c1`, -16.3% (inactive). The figure for `COC(=O)/C(=C\C(=O)c1ccc(Br)cc1)NN=C(c1ccccc1)c1ccccc1` is -1.55% (inactive); for `O=C(Nc1ccc(N=C=S)cc1Cl)c1ccc2ccccc2c1O` it is 14.3% (inactive).

In the case of `O=C1CCCCCCCC(=O)Nc2ccc3nc4ccccc4c(c3c2)SCCCCCCCCCSc2c3ccccc3nc3ccc(cc23)N1`, the growth inhibition is -13.2% (inactive). The figure for `CCCC(NC(=O)OCc1ccccc1)C(=O)NC(Cc1ccc(O)cc1)C(=O)O` (stereo not given) (Cbz-[Nva]-Tyr-OH; configuration not given here) is -0.35% (inactive); for `O=S(CCO)c1ccc(Cl)cc1` (stereo not given) it is -20.1% (inactive); for `CC1(C)CSC(C)(C)C(=O)N1` it is -1.95% (inactive). As for `CCOc1c(Cl)c(Cl)c(Cl)c(Cl)c1Cl`, the figure is 3.95% (inactive); as for `N#Cc1nc(Cc2ccccc2)oc1N`, 9.2% (inactive); as for `Cc1nc(-n2nc(-c3ccccc3)cc2-c2ccccc2)sc1C(=O)/C=C/c1ccc(Cl)c(Cl)c1`, 4.55% (inactive).

Take `COC(=O)c1c(O)ccc(O)c1C(=O)OC`: the growth inhibition was -18.4% (inactive).

Take `COC(=O)c1cc([N+](=O)[O-])c(Br)s1`: the growth inhibition is 99.6% (active). The figure for `CCOC(=O)NC(C(=O)OCC)(N1CCN(c2cc3c(cc2F)c(=O)c(C(=O)O)cn3CC)CC1)C(F)(F)F` (stereo not given) is -25.2% (inactive); for `CCCCCCCCCSCCOC(=S)N(C)C` it is 14.7% (inactive). Take `CN(C)C(=O)NC(=S)N(C)C`: the growth inhibition was -10.3% (inactive). The figure for `CCC1(CC)CC(=O)NC1=O` is -11.6% (inactive).
